Laboratory results: publication PMC13494018

B1: design_487_778f5c6d-c470-43b8-8f82-464af6177e08_1334_dldesign_0_cycle1_af2pred (protein)
chain: AGGYAVLAQNTLARARALAAQGPAALPEIEAQARILQQVAEAAAQAGDAEGAATAAANAEQARALAEEARRA
B2: design_487_778f5c6d-c470-43b8-8f82-464af6177e08_420_dldesign_0_cycle1_af2pred (protein)
chain: AEEKIKEANRLFQEGARKMVQGLQLAAQGKKEEAEKELTEAIELFTKASKLAKEAGDERLAESAEKAAKEAKAQLAAVKAA
B3: design_487_778f5c6d-c470-43b8-8f82-464af6177e08_1117_dldesign_0_cycle1_af2pred (protein)
chain: MNVEEAKAQIEALMNRARGYFMRGAALAGTPEGAALNAKGAALLAEAEALAKEAGPEAQKVFAELKAKMDAAVNAVAN
B4: design_487_778f5c6d-c470-43b8-8f82-464af6177e08_560_dldesign_0_cycle1_af2pred (protein)
chain: GAAKLAQGALNMAKAQLAYLEKALAAGAADPANAAAYKAKAKEALEQLKTFATAATLVDPAAAPEGDAILKEAEAKYKALSAAIAAA
B5: design_487_778f5c6d-c470-43b8-8f82-464af6177e08_1130_dldesign_0_cycle1_af2pred (protein)
chain: MTTEETARQQRENVEQVGRVAGLPEQAAELARAMEERAIREGLSNEEIIAEASRLSAQINRQALAAAQAA
B6: design_487_778f5c6d-c470-43b8-8f82-464af6177e08_901_dldesign_0_cycle1_af2pred (protein)
chain: DELEKKIKEELEKAKEYLKKGKELFEAGKYKEAAAEFEKAIEYASKAMELAAEAGPKYNKYGVEASKVANEAYKLRQQALAK
B7: design_487_778f5c6d-c470-43b8-8f82-464af6177e08_613_dldesign_0_cycle1_af2pred (protein)
chain: EEAEKERARAIIEKASAKLDALAAEAEERDPALGAQARALRDSLAATAQTYIETGSPTGRAGLNSLAAFLA
B8: design_486_d4f32670-1303-4d79-8413-1b14cb3eff50_2004_dldesign_0_cycle1_af2pred (protein)
chain: KKAEILAAGNALVVELLAEAEKAAKAAKAAGDPEAANQALVEAAKGAAKIHALMVKGAPVEELKKEAEAAKKKIKALAE
B9: design_487_778f5c6d-c470-43b8-8f82-464af6177e08_1416_dldesign_0_cycle1_af2pred (protein)
chain: DEEERKKKAAEIMKKQAEKLKALAAADPANALTYRAAAALFEAAAIETLKDPEKGLKVGEDAVGLMAQVPAVAPEAKAAYEKAKALL
B10: design_487_778f5c6d-c470-43b8-8f82-464af6177e08_1129_dldesign_0_cycle1_af2pred (protein)
chain: AEELRERMKKSADGAIEVINDLTAYGIAHPEHAALARAALTGLGTNMIAAAAANPVSKELAEKLAAALTAATAAIDAA
B11: design_487_778f5c6d-c470-43b8-8f82-464af6177e08_1381_dldesign_0_cycle1_af2pred (protein)
chain: MVEKAIEMVEKATKEAAARAPAKAEEIKKLGEKFKKEVEYLGKLNPESGLVMARGAVGALKDIADKEAKA
B12: design_487_778f5c6d-c470-43b8-8f82-464af6177e08_501_dldesign_0_cycle1_af2pred (protein)
chain: MDRAVEIAVASLKHAVKQAIAAAEKIDPELAKKVEEEGKKKIEEAAASDSATAVEIAIEALKKLSELSKKARA
B13: design_486_d4f32670-1303-4d79-8413-1b14cb3eff50_2148_dldesign_0_cycle1_af2pred (protein)
chain: GSAAYEFAKEAIERALKAAEELKKLDPEEGKKLIEKVEKLKKELEANKDNAQKAARIAIEALQIEQEAQQKIAALKAA
B14: design_487_778f5c6d-c470-43b8-8f82-464af6177e08_89_dldesign_0_cycle1_af2pred (protein)
chain: SEAEKEAEKAEKLVEELRANPKVPLEKAKELAKAIQELAKLDPEKGAEMASKAVAVILEKGKEIPGETINAILTGVSKAHAIINA
B15: design_487_778f5c6d-c470-43b8-8f82-464af6177e08_509_dldesign_0_cycle1_af2pred (protein)
chain: GEAFSKEALEKGKEAAKKAEESTDPEAKTLYIKAASNYYGAAALALSPESAPLAKERAAKGDEYRAKADAL
B16: design_487_778f5c6d-c470-43b8-8f82-464af6177e08_1099_dldesign_0_cycle1_af2pred (protein)
chain: AAEEVAKKFAKAVLRIALKQIDENAADPELVKKIADNAVKLLNSLSDGAAVAKAEAEKIKAHAEATIAKAKAAKA
B17: design_487_778f5c6d-c470-43b8-8f82-464af6177e08_1347_dldesign_0_cycle1_af2pred (protein)
chain: AAEAETQAALAQLQATMHELMRIAAQALALGDAELAQEALEAVVKGQEGLADPSIVKATAEEVSAARERLRARVEALRAA
B18: design_487_778f5c6d-c470-43b8-8f82-464af6177e08_1105_dldesign_0_cycle1_af2pred (protein)
chain: AAQLALARATLIAAADSLERLAAQAGPAYAPVAAEAAALRAAAEAGTLTADEANAALGRLLDQMEAISAEIR
B19: design_487_778f5c6d-c470-43b8-8f82-464af6177e08_1159_dldesign_0_cycle1_af2pred (protein)
chain: DTAAALAAAAAAAAALAKADPALAPAALAITQANLAAILDLAEETKAANPEVPAAVGETFNTAITTASTAYATALKLAQ
B20: design_487_778f5c6d-c470-43b8-8f82-464af6177e08_718_dldesign_0_cycle1_af2pred (protein)
chain: MKKEEAIRALAAAAARAAKLAVDPRTAAVANKALEVVVSAMEEVEASEDEEEAVEIAEKALAEADKLLAEAAKAA
B21: design_486_d4f32670-1303-4d79-8413-1b14cb3eff50_2076_dldesign_0_cycle1_af2pred (protein)
chain: AALVGEAMVLLAEVAAAGPPEVRAKASAAIAALAAGDLETALKLAKEAAELLKKAGKEYEPAAKKAEEAAKLLKEAAAAAA
B22: design_487_778f5c6d-c470-43b8-8f82-464af6177e08_256_dldesign_0_cycle1_af2pred (protein)
chain: GEALEKAKEYEKEANEAAAKGKATTPAEGALYFLKAAALYAKAAEEYKKAGDEKNAKEAEAKAKEATANMIALSKQAIAA
B23: design_487_778f5c6d-c470-43b8-8f82-464af6177e08_1277_dldesign_0_cycle1_af2pred (protein)
chain: EKEEAKKKAEELLKEIKKLAKEAAASDAETANKYLAKAVETAKELYELAKKIGEEGKELAKEANAALAAAAKAAMDKVQ
B24: design_487_778f5c6d-c470-43b8-8f82-464af6177e08_421_dldesign_0_cycle1_af2pred (protein)
chain: SDAKLAVEAARSAAIAAIELAKQGAWQGAELARQNMKKAAEKALKLGAADPSVKEEVEKEVNAIVKETDAALAAEKAAR
B25: design_486_d4f32670-1303-4d79-8413-1b14cb3eff50_2179_dldesign_0_cycle1_af2pred (protein)
chain: AQEANDLLAETLETLREGQAAAKELGDEEARLKLVELANKSMTLASQAVAAGGDQELLDKAKEYHAELKKLAKEVKEKA
B26: design_487_778f5c6d-c470-43b8-8f82-464af6177e08_310_dldesign_0_cycle1_af2pred (protein)
chain: AAVLSPEQAGGTFRALATSIRLAAEAGDLDSAEALAAAGLQLAENQPAVAPLVNKAKEEAAKLTPKEAALKLADAFEQAGDALLA
B27: design_487_778f5c6d-c470-43b8-8f82-464af6177e08_749_dldesign_0_cycle1_af2pred (protein)
chain: GAEEALLAEARALLARAQGLLIEAAKQLKTDPAAAIKLAEEAKKLAEKAKELAKKLGRRGPGLQAMADAVIDSAKALKAQAEAAL
B28: design_487_778f5c6d-c470-43b8-8f82-464af6177e08_100_dldesign_0_cycle1_af2pred (protein)
chain: MDKEQVYETAAKMLEEGAELVKAGEETKPAGLAKAKAAALLVLGVDPEVGEKVLKLVEEAEKADQEKAAKLIEEAAKLVKE
B29: design_486_d4f32670-1303-4d79-8413-1b14cb3eff50_1967_dldesign_0_cycle1_af2pred (protein)
chain: DAEVEKLQAQIRTAGLILMASSSPEKAEEALKRTKEAVELAKKNPEEGLKLAEEIAEEAKKVGTPEQAAVIDSVFK
B30: design_487_778f5c6d-c470-43b8-8f82-464af6177e08_816_dldesign_0_cycle1_af2pred (protein)
chain: GSMEELAKLRAEAEEKLAAAQAVVERPAETVTLEELNAALAQAVEAARLFQEVGDRELLAEAFRVAATLAARAVEVAA
B31: design_487_778f5c6d-c470-43b8-8f82-464af6177e08_1075_dldesign_0_cycle1_af2pred (protein)
chain: AAAEEAKKLVKEAKALLKAAEATGNLALAQAALEKALEAIALGAEVNKERPLPVAVEAVRLAGRAYALVRQLTA
B32: design_487_778f5c6d-c470-43b8-8f82-464af6177e08_920_dldesign_0_cycle1_af2pred (protein)
chain: ESVREAARKVKELAEALAAQAKAAGDEEAAKLAEEAAKLAEEAEKKAEEDPEEAKRLIVEALRLLNRAFALLVAAS
B33: design_487_778f5c6d-c470-43b8-8f82-464af6177e08_1348_dldesign_0_cycle1_af2pred (protein)
chain: AEKKREEAKKLVEEAKKLAEKGDFEKAVEKLREAVALDPSVIGEALEAVKVIAEKNPAAAPAASLAIIRAAQEA
B34: design_487_778f5c6d-c470-43b8-8f82-464af6177e08_620_dldesign_0_cycle1_af2pred (protein)
chain: GAKSKALQKLFQQANELHKLAIAAKKPEAKKIYNEAAGTALDFAEKAQAGGDEEAEKLAKEAEKIAKEAKEKALAIE
B35: design_487_778f5c6d-c470-43b8-8f82-464af6177e08_1035_dldesign_0_cycle1_af2pred (protein)
chain: VEEIVERVNAALARATRAALAGGPEAAARTAELMRRAAEAVRLAREDPEAGKKIADEVEAEVDALLAAVA
B36: design_487_778f5c6d-c470-43b8-8f82-464af6177e08_978_dldesign_0_cycle1_af2pred (protein)
chain: KSPTEQVAEYAAKVRAKAPKGEEIARLLFSYNAAYQADPAKGKEKEKELKALAKENPEAKEYVEAAVAAVKA
B37: design_486_d4f32670-1303-4d79-8413-1b14cb3eff50_2359_dldesign_0_cycle1_af2pred (protein)
chain: DAAKEFAENYEKAAEYVSQIYAKDPAAGEEMQKVLTAKTAEASKLAIAGDLAGAAKVMKEALEIAKKKLEEL
B38: design_487_778f5c6d-c470-43b8-8f82-464af6177e08_452_dldesign_0_cycle1_af2pred (protein)
chain: EEERIQRIAEQVEELIKTAEEALATGTAAGKQAAKQLALAAATVLSSVDPELGAKVKEVAKTGTAEEAIKAAKEALEEIKKK
B39: design_486_d4f32670-1303-4d79-8413-1b14cb3eff50_1885_dldesign_0_cycle1_af2pred (protein)
chain: MEEAGEIVERAEEVYKRAKEAAEENAKRNPEKKEEIKKLYEEAVALIQKSLALASQGALEGNQELLKEAKKKLEEAEKVAKEIEKL

Each binder was assayed against CD276, Q5ZPR3.
Chain of CD276, Q5ZPR3 (Q5ZPR3 whole entry): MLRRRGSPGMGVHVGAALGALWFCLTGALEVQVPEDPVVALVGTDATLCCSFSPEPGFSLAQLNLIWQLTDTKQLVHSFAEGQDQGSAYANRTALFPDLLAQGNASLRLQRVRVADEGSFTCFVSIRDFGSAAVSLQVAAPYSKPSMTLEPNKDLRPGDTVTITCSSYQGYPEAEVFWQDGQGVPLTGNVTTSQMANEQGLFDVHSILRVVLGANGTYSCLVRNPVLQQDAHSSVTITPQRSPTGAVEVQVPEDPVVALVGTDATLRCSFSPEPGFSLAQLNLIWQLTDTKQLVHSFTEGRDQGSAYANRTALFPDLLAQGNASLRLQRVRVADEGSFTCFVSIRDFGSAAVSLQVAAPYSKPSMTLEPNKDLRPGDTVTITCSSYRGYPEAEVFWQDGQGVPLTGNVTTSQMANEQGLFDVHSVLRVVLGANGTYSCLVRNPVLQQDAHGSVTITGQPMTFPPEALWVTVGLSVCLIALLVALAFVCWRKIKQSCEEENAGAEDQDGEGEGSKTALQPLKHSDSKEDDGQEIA

Binding in a display sort, inactive:
B1 not found
B2 not found
B3 not found
B4 not found
B5 not found
B6 not found
B7 not found
B8 not found
B9 not found
B10 not found
B11 not found
B12 not found
B13 not found
B14 not found
B15 not found
B16 not found
B17 not found
B18 not found
B19 not found
B20 not found
B21 not found
B22 not found
B23 not found
B24 not found
B25 not found
B26 not found
B27 not found
B28 not found
B29 not found
B30 not found
B31 not found
B32 not found
B33 not found
B34 not found
B35 not found
B36 not found
B37 not found
B38 not found
B39 not found
